Source: PubChem (National Center for Advancing Translational Sciences (NCATS))
Sm TGR block = blocks Schistosoma mansoni thioredoxin glutathione reductase; AID 485364; purified TGR, DTNB reduction, TNB absorbance 405 nm; Q962Y6; Potency, µM (highest dose often 114 µM), without a hit: at the top dose activity change, negative = inhibition, actives largely listed as inhibitors; 360,000 compounds, 3% hits; further: on the % scale 0 is the no-effect control and ±100 the full control effect; nearly all actives have a fitted effect of over 60% in size
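TGR 20 nM + NADPH 100 uM (dispensed conc.), cpd preinc 15 min RT; start with NADPH (500 uM addition) then DTNB (15 mM addition). Kinetic TNB absorbance, 405 nm filter. Four-parameter Hill fit across titration.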
Pf growth 96h = inhibits malaria parasite growth, 96 h; P. falciparum luciferase reporter growth, 96 h; Potency, µM (highest dose often 28.7 µM), for the others: at the highest dose activity change, negative = inhibition, most hits filed as inhibitors; 320,000 compounds, 6.9% hits; AID 504834; further: on the % scale 0 is the no-effect control and ±100 the full control effect
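Readout is luminescence from an integrated firefly luciferase in P. falciparum. Red cells, 2% hematocrit and 0.05% parasitemia final, were cultured with compound through two parasite generations (96 hours) at 37 C, 5% CO2.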
AmpC detergent = blocks E. coli AmpC beta-lactamase in detergent assay; P00811; AmpC hydrolysis of nitrocefin, absorbance 480 nm, 0.01% Triton; Potency, µM (doses to about 114 µM), inactives show top-dose activity change, negative = inhibition, most hits filed as inhibitors; 370,000 compounds, 0.041% hits; AID 485294;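 further: 0% = no-compound wells and -100% = no-enzyme wells; nearly all actives have a fitted effect of over 25% in size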
Target sequence (P00811 whole entry, looked up): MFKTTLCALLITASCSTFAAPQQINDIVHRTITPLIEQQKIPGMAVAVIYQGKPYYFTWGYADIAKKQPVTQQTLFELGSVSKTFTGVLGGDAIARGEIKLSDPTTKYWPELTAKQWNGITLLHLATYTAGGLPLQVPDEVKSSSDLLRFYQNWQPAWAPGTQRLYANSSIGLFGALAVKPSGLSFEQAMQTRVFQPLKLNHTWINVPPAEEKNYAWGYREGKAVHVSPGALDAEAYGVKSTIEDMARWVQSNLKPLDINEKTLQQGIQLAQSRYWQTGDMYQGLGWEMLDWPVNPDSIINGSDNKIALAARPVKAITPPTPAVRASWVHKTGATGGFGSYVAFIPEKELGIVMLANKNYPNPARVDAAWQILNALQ
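AmpC (5.3 nM in the dispensed reagent) in 20 mM phosphate pH 7.0 with 0.01% (detergent screen) or 0.0001% Triton X-100 was preincubated with compounds for 15 min at room temperature. Nitrocefin was then added from an 800 uM solution, and hydrolysis was followed at 480 nm.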
AmpC no deterg = inhibitors of E. coli AmpC beta-lactamase without detergent | P00811 | AmpC nitrocefin hydrolysis, absorbance 480 nm, 0.0001% Triton | Potency, µM (series often up to 57.1 µM), for inactives: at the highest dose activity change, negative = inhibition, hits mostly inhibitors | 330,000 compounds, 0.52% hits;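 further: plate controls were no compound for no effect and no enzyme for full effect; nearly all actives have a fitted effect of over 20% in size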
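AmpC (5.3 nM in the dispensed reagent) in 20 mM phosphate pH 7.0 with 0.01% (detergent screen) or 0.0001% Triton X-100 was preincubated with compounds for 15 min at room temperature. Nitrocefin was then added from an 800 uM solution, and hydrolysis was followed at 480 nm.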
Pf growth 48h = inhibits P. falciparum growth in the first generation, 48 h; P. falciparum luciferase growth in erythrocytes, 48 h; Potency, µM (series often up to 28.7 µM), without a hit: top-dose activity change, negative = inhibition, most hits filed as inhibitors; 310,000 compounds, 5.9% hits; further: on the % scale 0 is the no-effect control and ±100 the full control effect
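First compound was added to culture medium, then infected red cells at 0.1% parasitemia and 2% hematocrit (final). After incubation at 37 C under 5% CO2, luciferase detection reagent was dispensed and light output recorded.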
SARS PLP yeast = SARS-CoV PLP inhibition in yeast; S. cerevisiae expressing SARS-CoV PLpro, growth rescue; Potency, µM (series often up to 32.9 µM), without a hit: at the top dose activity, positive = growth rescue, most hits filed as activators; 330,000 compounds, 0.19% hits; AID 485353; calls by dose curve; further: 0% is about no effect; nearly all actives have a fitted effect of over 55% in size
Starred values were filed as active, the others as inactive; i = inactive; u = inconclusive; x = no result given; [ ] = another dose, or the depositor's remark. Hits are enriched below; roughly 12% of the tested compounds scored in any of these assays. Unless noted, the call rests on the fitted dose curve; in most records, active means well fitted curve in the direction sought with a large enough effect; inconclusive means small, poorly fitted or top-dose-only effect, or another doubt; inactive means no such curve, though single readings can be large; an effect the other way counts as inactive or inconclusive. Potency means the concentration at half of the fitted maximal effect.

SMILES | Sm TGR block | Pf growth 96h | AmpC detergent | AmpC no deterg | Pf growth 48h | SARS PLP yeast
O=C(Nc1ccc(N2CCN(C(=O)c3ccco3)CC2)cc1)c1cc(Br)ccc1Cl | 0% | 10µM* | -10% | -24% | 13µM* | -3%
Cc1ccc2oc(C(=O)NCC3CCOCC3)c(C)c2c1 | -19% | 10µM* | 1% | -20% | 29% | -2%
Cc1ccc(C)c(CSc2nnc3[nH]c(=O)cc(-c4ccccc4)n23)c1 | -2% | x | -1% | x | x | x
COc1ccccc1N1CCN(c2nc3ccccc3n3cnnc23)CC1 | -3% | x | -2% | x | x | x
CCS(=O)(=O)N1CCC(n2c(C(F)(F)F)nc3cccnc32)CC1 | -1% | x | 3% | x | x | x
O=C(CC1C(=O)N(c2ccccc2)C(=O)N1Cc1ccco1)Nc1ccccc1 (configuration not stated) | u | 15µM* | -5% | -25% | 13% | 0%
Cc1ccccc1NC(=O)c1ccc(CNS(=O)(=O)c2ccc3c(c2)C(C)(C)C(=O)N3C)cc1 | 8% | x | 7% | x | x | x
Cc1cccc(OCC(=O)N2CCN(c3nnc(-c4ccccc4)c4ccccc34)CC2)c1 | 5% | u | 3% | 38% | u | -2%
Cc1ccc(NC(=O)c2ccc3ncsc3c2)cc1S(=O)(=O)N(C)C | 6% | 245% | -4% | u | 121% | 3%
COCCNC(=O)c1cnc2sc(N3CCC(C)CC3)nn2c1=O | 10% | x | 4% | x | x | x
COc1cc(-c2noc(C)c2C#CC2(N)CCCCC2)cc(OC)c1OC | -9% | 1.9µM* | -17% | 81% | u | 2%
CCCc1cc(=O)oc2cc(C)cc(OCC(=O)NCCN3CCOCC3)c12 | -6% | u | -2% | 56% | -17% | -7%
Cc1ccc2cc(CN(C(=O)c3ccco3)c3ccccc3)c(=O)[nH]c2c1 | 32µM* | u | u | -17% | -10% | -12%
CC(C)C(NC(=O)c1cccs1)c1nnc(SCC(=O)Nc2nccs2)n1C (configuration not stated) | 3% | 9% | u | -24% | u | 4%
O=C(CSc1ccc2ccccc2c1)N1CCN(c2ccc(O)cc2)CC1 | 50µM* | 3% | 4% | -22% | 6% | -3%
CCOC(=O)C1CCCN(C(=O)c2c(C)nn(-c3ccc(F)cc3)c2-n2cccc2)C1 (configuration not stated) | 0% | x | 18% | x | x | x
Cc1ccc(C(=O)NCC(c2ccco2)S(=O)(=O)c2cccs2)cc1C (configuration not stated) | u | x | -2% | x | x | x
CCCn1c(N)c(C(c2ccc(OC)cc2)N2CCN(c3ccccc3)CC2)c(=O)[nH]c1=O (configuration not stated) | 2µM* | u | 1% | 16% | x | -7%
O=C(CSc1nnc(Cn2c(=O)sc3ccccc32)n1-c1ccccc1)N1CCCCCC1 | 0% | u | -6% | 50% | u | -12%
O=C(CSCc1c(Cl)cccc1Cl)NN=C1CCCC1 | 0% | 6% | 8% | -36% | -5% | -8%
CCSc1ccc([C@@H]2[C@@H]3C(=O)N(CC)C(=O)[C@@H]3[C@]3(C(=O)OC)CCCCN23)cc1OC | u | u | u | 235% | 13µM* | 1%
CCOC(=O)N1C(=O)[C@](CC)(c2ccccc2)N1C(=O)OCC | 2.8µM* | 3% | u | -1% | 10% | 3%
COc1cc(C(=O)N(Cc2ccc(F)cc2)C2CCS(=O)(=O)C2)cc(OC)c1OC (configuration not stated) | 7% | 8.3µM* | -10% | 2% | u | 5%
O=C(CNC(=O)c1ccccc1)OC(C(=O)c1ccccc1)c1ccccc1 (configuration not stated) | -3% | u | 2% | -37% | 3% | u
CSc1ccc(C(=S)N2CCN(C)CC2)cc1 | 3% | 46% | 1% | -12% | 4% | 4%
SMILES | Sm TGR block | Pf growth 96h | AmpC detergent | AmpC no deterg | Pf growth 48h | SARS PLP yeast
Cc1nc(SCC(=O)NC(=O)NCc2ccco2)nc(C)c1C | 40µM* | 0% | u | -34% | u | 2%
COc1cccc(Nc2ccc(N3CCCCC3)cc2)c1OC | u | 2.3µM* | 7% | -2% | 4.7µM* | 17%
COCCN(C(=O)CSc1ncc(C(F)(F)F)cc1Cl)c1c(N)n(Cc2ccccc2)c(=O)[nH]c1=O | -7% | 13% | -8% | 4%[11.4 µM] | -12% | 0%
CC1(C)Cc2c(C#N)c(NCCO)nc(-c3ccco3)c2CO1 | 3.5µM* | u | 5% | 20% | u | 1%
COc1ccc(-c2nc3n(n2)C(c2ccc(OC)cc2)C(C(=O)Nc2cccnc2)=C(C)N3)cc1 (configuration not stated) | 2% | x | 15% | x | x | x
COc1ccccc1N1CCN(C2CC(=O)N(c3ccc(F)cc3)C2=O)CC1 (configuration not stated) | u | 2% | -9% | -10% | -14% | -23%
COc1ccc(S(=O)(=O)N2CC3CCCN3c3ccc(C(F)(F)F)cc32)cc1 (configuration not stated) | -11% | 13µM* | -9% | -10% | u | 0%
COC(=O)CCC(=O)OC1(C)C(=O)C=C2C=C(C3CC3)N(CC3CC3)C=C2C1=O (configuration not stated) | -30% | 4.1µM* | -1% | 21% | 10µM* | 0%
Cc1ccc(C(=O)NCc2ccco2)cc1S(=O)(=O)N1CCCCC1 | u | 2.3µM* | 1% | -35% | u | -6%
Cc1cc(=O)oc2ccc(OCC(=O)N(Cc3ccc(F)cc3)Cc3ccco3)cc12 | 18µM* | u | -5% | 23% | 10µM* | -13%
Cc1cc(N)c(NC2=CC(=O)CC(C)(C)C2)cc1C | 3% | 10µM* | -1% | 8% | -4% | 20%
CCCCc1n(CC(=O)c2ccc(Cl)cc2)c2ccccc2[n+]1C | -15% | u | -2% | 24% | 1.2µM* | x
CCSc1ncnc2sc(C)c(C)c12 | 17% | 7% | 4% | -14% | 25% | -5%
COc1ccc(C(=O)N2N=C(c3ccc(NS(C)(=O)=O)cc3)CC2c2cccs2)cc1 (configuration not stated) | -2% | 9% | -3% | -42% | u | 2%
CC1(C)CCC(NC(=O)[C@@H](N)CCC(=O)O)CC1 | x | 3% | x | x | 3% | x
CCOC(=O)CC(=O)Nc1ccc(Br)cc1C(=O)O | -2% | x | u | -19% | -2% | -5%
CCc1ccccc1NC(=O)c1ccc2c(c1)N(Cc1cccc(Cl)c1)C(=O)c1ccccc1S2(=O)=O | 10% | x | 9% | x | x | x
S=C(Nc1cccc(Cl)c1)NC1CC2CCCC(C1)N2C1CCCC1 (configuration not stated) | -14% | u | -19% | -19% | 3.3µM* | -15%
COc1cc(C)nc(N2CCCC(C(=O)NC3CCC(C)CC3)C2)n1 (configuration not stated) | 0% | 2.9µM* | -7% | -7% | 28% | 2%
